# Data published in paper PMC8384837, “Expanding the binding specificity for RNA recognition by a PUF domain”.
# Molecular target: PUM1 PUF domain R5-KRS (Homo sapiens, UniProt Q14671 828-1176, C1007K;Q1011S)
# Assay: yeast three-hybrid, YBZ-1, SC-Leu-His + 0.5 mM 3-AT, 4 days
# Conditions: tags: N-Gal4 AD-HA kept; label: inside an RPR1-promoter hybrid RNA with tandem MS2 sites; ssRNA
# Procedure, shortened: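 Each repeat of the Pumilio-1 PUF domain was randomized at its three base-contacting residues, and these libraries were co-expressed from a centromeric plasmid with matching RNA elements in strain YBZ-1. After four days on SC-Leu (input) or SC-Leu-His + 0.5 mM 3-AT (selection), the repeat regions were PCR-amplified and Illumina-sequenced. The interaction score compares variant frequency between input and selection as a log change, computed in log2 with a pseudocount of 1 for absent variants.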
# Chain of PUM1 PUF domain R5-KRS (Q14671 828-1176 C1007K/Q1011S): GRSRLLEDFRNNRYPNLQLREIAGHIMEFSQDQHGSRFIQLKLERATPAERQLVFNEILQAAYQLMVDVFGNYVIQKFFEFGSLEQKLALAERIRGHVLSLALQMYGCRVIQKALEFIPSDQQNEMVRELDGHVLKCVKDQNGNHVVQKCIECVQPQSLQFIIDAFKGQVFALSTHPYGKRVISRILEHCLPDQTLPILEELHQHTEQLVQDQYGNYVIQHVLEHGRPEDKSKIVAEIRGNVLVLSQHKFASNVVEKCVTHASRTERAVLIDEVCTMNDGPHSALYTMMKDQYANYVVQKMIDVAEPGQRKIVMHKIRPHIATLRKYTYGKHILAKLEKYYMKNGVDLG
row,Sequence,binding signal
1,GGCUAGAACUAGUGGAUCCCCCGGCGCCCGGCGGCUCGAGCCCGGGUAAGUGUCAAUAGUCUGCAUGCCGCCGGGCGCCAUGCCUGCAGGUCGACUCUAGAAAACAUG,3.74 log2 enrichment (interaction score)
2,GGCUAGAACUAGUGGAUCCCCCGGCGCCCGGCGGCUCGAGCCCGGGUAAGUGUUAAUAGUCUGCAUGCCGCCGGGCGCCAUGCCUGCAGGUCGACUCUAGAAAACAUG,3.41 log2 enrichment (interaction score)
3,GGCUAGAACUAGUGGAUCCCCCGGCGCCCGGCGGCUCGAGCCCGGGUAAGUGUAAAUAGUCUGCAUGCCGCCGGGCGCCAUGCCUGCAGGUCGACUCUAGAAAACAUG,1.71 log2 enrichment (interaction score)
